Screening results as filed in PubChem BioAssay.
This is a sample that favours compounds with a hit; in the whole collection about 4.1% have one here.
Mac1 fbg enh = enhancers of human CD11b/CD18 binding to fibrinogen; activation, % at 10 µM; K562 CD11b/CD18 adhesion to fibrinogen, ATPlite luminescence; 93,000 tested, 0.07% active;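 active = 10 µM primary screen giving 50% or more activity, confirmed by 40% or more on retest at that dose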
Target sequence (P05107 whole entry, looked up, other chains not shown): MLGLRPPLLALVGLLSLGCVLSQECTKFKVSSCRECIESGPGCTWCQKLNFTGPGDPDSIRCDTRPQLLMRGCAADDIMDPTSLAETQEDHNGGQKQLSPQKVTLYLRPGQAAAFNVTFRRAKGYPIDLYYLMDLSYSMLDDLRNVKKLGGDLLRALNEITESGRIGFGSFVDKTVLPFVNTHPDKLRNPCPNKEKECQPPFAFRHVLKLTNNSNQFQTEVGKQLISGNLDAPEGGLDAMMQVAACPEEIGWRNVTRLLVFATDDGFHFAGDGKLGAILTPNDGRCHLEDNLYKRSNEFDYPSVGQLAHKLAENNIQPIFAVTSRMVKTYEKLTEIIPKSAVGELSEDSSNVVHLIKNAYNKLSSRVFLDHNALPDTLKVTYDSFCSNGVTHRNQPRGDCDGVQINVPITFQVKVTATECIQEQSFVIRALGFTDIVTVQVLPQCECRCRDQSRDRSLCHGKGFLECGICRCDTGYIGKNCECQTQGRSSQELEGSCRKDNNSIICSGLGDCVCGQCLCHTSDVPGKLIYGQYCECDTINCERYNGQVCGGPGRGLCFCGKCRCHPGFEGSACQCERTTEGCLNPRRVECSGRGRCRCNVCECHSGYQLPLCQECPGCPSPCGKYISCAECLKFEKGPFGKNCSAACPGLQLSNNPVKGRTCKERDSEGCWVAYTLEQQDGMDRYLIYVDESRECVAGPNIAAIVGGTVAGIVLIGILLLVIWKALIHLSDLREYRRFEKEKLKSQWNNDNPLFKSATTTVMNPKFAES
Pyk2 oligo antag = blocks oligomerization of human Pyk2 in cells | Q14289 | Q293 cells, Pyk2 FERM NanoBiT luminescence; active compounds read low | z-score (the deposit names both 25 µM and 10 µM) | 99,000 tested, 0.83% active | AID 1347419;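 active = Z-score of -3 or lower, scaled per plate to the spread of control and sample wells; inactive = z-score above -3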;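 also: negative z-score means lost luminescence so less FERM oligomerization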
Mac1 fbg inh = blocks human CD11b/CD18 adhesion to fibrinogen; P05107+P11215; K562 CD11b/CD18 adhesion to fibrinogen, ATPlite luminescence; Mn2+ added to activate the integrin; inhibition, % at 10 µM; 93,000 tested, 0.54% active;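 active = primary inhibition of 50% or more at 10 µM, then 40% or more on retest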
MRP reversal = MRP-mediated drug resistance reversal. differential viability (reversal), % at 10 µM. H69AR cells + 2 uM doxorubicin, CellTiter-Glo, 72 h. 85,000 tested, 0.04% active;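 active = viability drop by adding the cancer drug above about 55%, with treated viability meeting a 40% cutoff, limit read from the data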;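 also: viability without doxorubicin minus viability with 2 µM doxorubicin for each compound; larger differential means the compound sensitizes cells more to doxorubicin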
MRP1 act = activators of MRP-1; H69AR cells + doxorubicin, viability rescue, CellTiter-Glo; viability increase, % at 10 µM; 140,000 tested, 0.61% active; AID 799;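 active = viability gain under doxorubicin at or above a set limit, the compound median plus 3 SD, cut at about 4.7% in these data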;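 also: MRP-1 overexpressing cells given doxorubicin 25 µM after compound pretreatment; 18-22 h compound pretreatment then 72 h with doxorubicin before readout; 0% = doxorubicin-only wells and 100% = vehicle-treated cells without doxorubicin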
Cav3 T inh = inhibitors of human Cav3.2 T-type calcium channel; O95180; Cav3.2-expressing cells, Fluo-4 calcium fluorescence FDSS; active compounds read low; B-score at 10 µM; 100,000 tested, 4% active;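 active = single-dose well whose peak fluorescence ratio is a statistical outlier from its plate by either plate-standardised score or position-corrected B-score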
* = called active by the depositor; . = no result given.

SMILES | Mac1 fbg enh | Pyk2 oligo antag | Mac1 fbg inh | MRP reversal | MRP1 act | Cav3 T inh
Cn1c(=O)c2c(nc(CN3CCN(c4ccccc4)CC3)n2Cc2ccccc2Cl)n(C)c1=O | -1 | -0.63 | 14 | -37 | -3 | 0.018
CCOC(=O)C1=C(CSc2nc(-c3ccncc3)ccc2C#N)OC(N)=C(C#N)C1c1ccc(OC)cc1 (stereo unspecified) | 50 | -0.02 | -5 | 0 | 3 | -4.3
COc1cccc(S(=O)(=O)Nc2ccc(C(=O)Nc3ccncc3)cc2)c1 | . | . | . | . | -2 | .
O=C(NC1CCCCC1)C1CC=CCC1C(=O)OCC(Cl)=C(Cl)Cl (stereo unspecified) | . | -0.65 | . | 4 | 0 | -7.5*
CCCSc1nnc(-c2ccccc2N)c(=O)[nH]1 | -2 | -1.4 | -23 | 12 | -1 | 0.37
O=C(NCC1CCCC(CNC(=O)N2CCc3ccccc32)C1)N1CCc2ccccc21 (stereo unspecified) | 0 | -0.6 | -32 | . | -5 | -5*
O=C(/C=C/c1cccnc1)c1ccc(NC(=O)c2cccc(Br)c2)cc1 | 72* | -0.61 | -12 | . | -5 | 2.1
COc1ccc(S(=O)(=O)Cc2ccc(C(=O)N3CCN(C4CCCCC4)CC3)o2)cc1 | 3 | . | -12 | 4 | -3 | -1.1
COc1ccc(CC(=O)NNc2ncnc3c2cnn3-c2ccccc2)cc1 | . | . | . | . | -1 | .
CCN(CC)c1nc2ccccc2nc1C(C#N)C(=O)NCCCOC (stereo unspecified) | 6 | 1.3 | -9 | 1 | -3 | -2.5
CCN(CC)S(=O)(=O)c1ccc(C(=O)NCc2n[nH]c(=S)n2Cc2ccccc2)cc1 | -3 | 1.1 | 10 | . | 1 | -4.1*
CCc1ccc(N/C(SCc2cccc(F)c2)=C(/C#N)C(=O)NCc2ccco2)cc1 | . | -1.1 | . | 25 | -4 | -3.6*
Oc1ccc(C2Nc3cccc4cccc(c34)N2)c(O)c1 | . | -0.82 | . | -18 | -1 | 0.51
Cc1sc2nc3c4ccccc4c(NCc4ccco4)nn3c(=O)c2c1C | 44 | 0.12 | -3 | -17 | -1 | 1.7
Cc1cccc(NC(=O)CN(C)S(=O)(=O)c2cccs2)c1 | -4 | 0.32 | 5 | 14 | 0 | 0.039
Cc1cc2c3c(c1)C1(C(=O)N3C(C)(C)CC2C)C(C#N)=C(N)Oc2cc(O)ccc21 (stereo unspecified) | 8 | 2.2 | -3 | -19 | -2 | -2.8
Nc1ccc(C(=O)N/N=C/c2ccccc2)cc1 | . | 0.69 | . | . | -1 | -5.1*
CCCCCCCCNc1ncnc2ccccc12 | -10 | -0.26 | 101* | -1 | 2 | -2.4
Cc1cc(C)n(-c2nnc(C)n2/N=C/c2ccccc2OCc2ccccc2Cl)n1 | -2 | -0.99 | 4 | -57 | -4 | -5.6*
COC(=O)CSc1nc2c(c(-c3ccco3)c1C#N)CCCC2 | 0 | 1.1 | -22 | -24 | -1 | -0.011
O=C(Nc1nc2c(s1)CCCC2)C1COc2ccccc2O1 (stereo unspecified) | -2 | . | 24 | -1 | -3 | -4.9*
CC1(C)CC(=O)/C(=C(/O)Cc2ccccc2)C(=NCCc2ccccc2)C1 | . | . | . | . | -1 | .
COC(=O)Cc1cc(=O)n2[nH]c(C)nc2n1 | 0 | 0.21 | -24 | 9 | 1 | -0.12
COC(=O)c1ccc2c(c1)NC(=O)C1CCCN21 (stereo unspecified) | . | . | . | -3 | -1 | -4.3*
CCCCCn1c(CN2CCCCC2C)nc2c1c(=O)n(C)c(=O)n2C (stereo unspecified) | . | -0.43 | . | -2 | 6.0* | -0.75
SMILES | Mac1 fbg enh | Pyk2 oligo antag | Mac1 fbg inh | MRP reversal | MRP1 act | Cav3 T inh
CCc1ccccc1N(C(=O)c1cccs1)C1C=CS(=O)(=O)C1 (stereo unspecified) | . | -0.73 | . | -27 | 0 | 0.81
FC(F)(F)c1cc(Oc2ccccc2)nc(-c2ccccn2)n1 | . | 0.11 | . | . | -2 | -0.42
CCC(C)NC(=O)CN(c1cc(C)ccc1OC)S(C)(=O)=O (stereo unspecified) | -3 | 1.1 | -19 | 1 | -1 | 0.0057
CC(C)(C)n1nnnc1C(c1ccc(F)cc1)N(Cc1ccc(F)cc1)Cc1ccco1 (stereo unspecified) | -1 | -0.07 | -35 | 14 | 0 | -6.3*
CCOC(=O)CC(NC(=O)c1cccs1)c1ccc(OCC)cc1 (stereo unspecified) | . | -1.7 | . | 2 | -3 | 0.62
COc1ccc(/C=C2/SC(=S)N(CCC(=O)O)C2=O)cc1 | . | 0.22 | . | . | -4 | -0.72
Clc1ccc2[nH]cc(-c3nnnn3-c3ccc4ccccc4c3)c2c1 | -13 | -3.2* | 71 | . | -1 | 0.078
O=C(N/N=C/c1cc([N+](=O)[O-])cc([N+](=O)[O-])c1O)/C(=C\c1cccs1)NC(=O)c1ccccc1 | . | . | . | . | 4.8* | .
CCOC(=O)C1=C(C)OC(N)=C(C#N)C1c1ccc(OC)c(C)c1OC (stereo unspecified) | 8 | -1 | 2 | 0 | -1 | -0.25
COc1ccc(NC(=O)c2oc3ccccc3c2NC(=O)c2ccc3c(c2)OCO3)cc1 | -2 | -2.1 | -15 | . | 8.4* | -1.1
O=C(Nc1cnc2ccccc2c1)C1COc2ccccc2O1 (stereo unspecified) | 0 | -0.28 | -5 | 14 | 0 | -12*
O=C(Nc1nc(-c2ccccc2)cs1)c1ccc(Br)o1 | . | 0.03 | . | . | 6.9* | -2.8
Cc1onc(-c2c(F)cccc2Cl)c1C(=O)Nc1sc2c(c1C(N)=O)CCC2 | 0 | -2 | -2 | -53 | -1 | -2.6
CCOc1cccc(C2C(C(=O)c3ccco3)=C(O)C(=O)N2Cc2ccncc2)c1 (stereo unspecified) | -4 | 1.4 | 5 | -6 | -1 | -0.38
CCOC(=O)C(NC(=O)c1ccccc1OCC)(Nc1ncccn1)C(F)(F)F (stereo unspecified) | 6 | -2.4 | 56 | 8 | -1 | -0.047
CC(=O)c1c(O)cc(O)c(C(C)=O)c1O | . | . | . | . | . | -5.4*
O=C(CCNS(=O)(=O)c1ccc(Br)s1)NC1CCCC1 | 2 | -0.75 | 4 | 8 | 0 | 0.59
Cc1ccccc1OCCCCc1c(C)n[nH]c1C | -6 | -1.7 | 90* | 4 | -1 | -4.4
Cc1nc(NCc2ccco2)c2c(C)c(C)sc2n1 | -6 | 0.9 | 83* | -8 | -2 | -2.9
O=C(/C=C/c1ccc2c(c1)OCO2)NCCSCc1ccc(Cl)cc1Cl | -1 | -0.06 | 20 | . | 0 | -6.3*
O=C(CCN1C(=O)c2ccccc2C1=O)N1CCN(Cc2ccc(Cl)cc2Cl)CC1 | 0 | 0.24 | 3 | 11 | 0 | -6*
CCc1ccc(OCC(=O)NCCOc2ccccc2)cc1 | 3 | 0.9 | 2 | 13 | 0 | -4.4*
CC1(O)N(Cc2ccccc2)C(=O)OC12CCCCC2 (stereo unspecified) | 0 | 0.04 | 0 | 8 | -2 | -1.1
COc1ccc(-n2c(Cc3cccn3C)nnc2SCC(=O)Nc2cccc(OC)c2)cc1 | 8 | . | 5 | -35 | -2 | -4.2*
O=C(NC1CC1)C1=C[C@H](C2CCCCC2)C[C@H](OCc2ccc(CO)cc2)O1 | . | . | . | . | . | -0.22
COc1cc2c(cc1NC(=O)c1cccnc1)CCCC2 | 2 | -0.75 | -5 | -4 | -1 | 0.21
CNC[C@H](O)c1cccc(O)c1 | . | . | . | -2 | -1 | -0.063
